Records with an inconclusive call do not appear. The source made the active and inactive calls. Unless noted, calls follow the shape of the dose curve; as a rule, active = well fitted curve in the direction sought with a large enough effect; inconclusive = small, poorly fitted or top-dose-only effect, or another doubt; inactive = no such curve, though single readings can be large; an effect the other way counts as inactive or inconclusive.
Columns and labels:
[1] = biological target: Cytochrome P450 1A2 (Homo sapiens) (UniProt P05177); experiment: p450-cyp1a2 (AID 410; calls by dose curve; also: potency is read from the fitted curve at half-maximal effect)
Chain of Cytochrome P450 1A2 (Homo sapiens) (P05177 whole entry, looked up): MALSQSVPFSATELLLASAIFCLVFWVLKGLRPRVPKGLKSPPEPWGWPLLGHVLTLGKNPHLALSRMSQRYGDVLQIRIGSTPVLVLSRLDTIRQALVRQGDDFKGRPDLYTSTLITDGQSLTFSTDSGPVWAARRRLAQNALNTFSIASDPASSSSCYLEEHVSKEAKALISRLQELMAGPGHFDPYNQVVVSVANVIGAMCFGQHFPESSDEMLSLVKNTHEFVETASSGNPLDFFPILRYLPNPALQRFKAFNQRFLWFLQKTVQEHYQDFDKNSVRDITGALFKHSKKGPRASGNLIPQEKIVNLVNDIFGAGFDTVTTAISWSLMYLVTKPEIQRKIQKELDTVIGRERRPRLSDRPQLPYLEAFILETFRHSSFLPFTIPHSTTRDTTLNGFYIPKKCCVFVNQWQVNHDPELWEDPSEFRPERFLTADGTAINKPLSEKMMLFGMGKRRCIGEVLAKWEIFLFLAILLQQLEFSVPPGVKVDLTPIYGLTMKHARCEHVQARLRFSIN
Summary of the method: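 Luminescent demethylation readout: Luciferin-ME (100uM, equal to Km) turned over by 20nM CYP1A2 for 60 min at room temperature after NADPH regeneration addition, following 10 min compound preincubation. Normalization used 57 uM furafylline as full inhibition.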

[2] = biological target: Glucocorticoid receptor (Homo sapiens) (UniProt P04150); experiment: GR-GFP Redistribution (AID 450;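 active = compounds whose dose series gives a full or clear partial fitted curve of increased nuclear translocation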; also: potency is read from the fitted curve at half-maximal effect); conditions: U2OS GR-GFP nuclear translocation, laser cytometry, 2 h
Chain of Glucocorticoid receptor (Homo sapiens) (P04150 whole entry, looked up, the tested form may be a part): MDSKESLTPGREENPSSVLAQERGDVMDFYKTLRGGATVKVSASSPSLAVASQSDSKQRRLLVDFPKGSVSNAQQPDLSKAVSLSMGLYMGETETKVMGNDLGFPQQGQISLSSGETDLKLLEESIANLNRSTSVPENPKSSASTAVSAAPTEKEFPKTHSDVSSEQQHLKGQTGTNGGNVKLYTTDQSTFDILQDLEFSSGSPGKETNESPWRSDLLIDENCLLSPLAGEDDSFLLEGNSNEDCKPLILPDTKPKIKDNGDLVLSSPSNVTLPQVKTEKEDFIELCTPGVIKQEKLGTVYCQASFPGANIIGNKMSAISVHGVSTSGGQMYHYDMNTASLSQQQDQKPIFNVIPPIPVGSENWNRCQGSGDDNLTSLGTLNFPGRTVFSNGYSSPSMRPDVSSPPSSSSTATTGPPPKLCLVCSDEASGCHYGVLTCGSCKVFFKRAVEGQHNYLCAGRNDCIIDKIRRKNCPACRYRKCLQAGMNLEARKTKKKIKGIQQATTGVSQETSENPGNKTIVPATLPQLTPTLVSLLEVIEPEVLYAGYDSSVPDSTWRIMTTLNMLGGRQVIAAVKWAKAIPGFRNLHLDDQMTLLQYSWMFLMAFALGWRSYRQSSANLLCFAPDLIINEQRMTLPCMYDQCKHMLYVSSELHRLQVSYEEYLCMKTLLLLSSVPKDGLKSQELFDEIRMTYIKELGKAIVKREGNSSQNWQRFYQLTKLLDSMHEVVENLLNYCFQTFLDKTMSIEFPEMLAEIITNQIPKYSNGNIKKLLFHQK

[3] = biological target: Glucocorticoid receptor (Homo sapiens) (UniProt P04150); experiment: GR-EFC Redistribution (AID 451; calls by dose curve; also: potency is read from the fitted curve at half-maximal effect); conditions: CHO-K1 GR-EFC translocation, beta-gal luminescence, 2 h
Summary of the method: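 CHO-K1 cells expressing nuclear EA and GR-ED fragments of b-gal; compounds titrated up to 46 uM final, 2 h at 37 C. GR nuclear translocation read as complemented b-gal luminescence after 1 h RT detection.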

[4] = biological target: Mitogen-activated protein kinase 10 (Mus musculus) (UniProt Q61831); experiment: JNK3 AlphaScreen Assay (AID 530; active = well fitted curve in either direction with a large enough effect, not every such curve was filed as active;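 also: kinase came from lysate of stimulated human HepG2 cells; signal reports phosphorylation of biotinylated GST-cJun 1-79 at Ser73 with 10 µM ATP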)
Summary of the method: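 Activity was read by AlphaScreen after JNK3-containing HepG2 lysate (cytokine pre-activated) phosphorylated biotinylated GST-cJun with 10 uM ATP at room temperature. Phospho-Ser73 cJun antibody with Protein-A acceptor beads provided detection.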

[5] = biological target: Cytochrome P450 2C9 (Homo sapiens) (UniProt P11712); experiment: qHTS Assay for Inhibitors and Substrates of Cytochrome P450 2C9 (AID 883); also: potency is read from the fitted curve at half-maximal effect; nearly all actives have a fitted effect of over 60% in size
Chain of Cytochrome P450 2C9 (Homo sapiens) (P11712 whole entry, looked up): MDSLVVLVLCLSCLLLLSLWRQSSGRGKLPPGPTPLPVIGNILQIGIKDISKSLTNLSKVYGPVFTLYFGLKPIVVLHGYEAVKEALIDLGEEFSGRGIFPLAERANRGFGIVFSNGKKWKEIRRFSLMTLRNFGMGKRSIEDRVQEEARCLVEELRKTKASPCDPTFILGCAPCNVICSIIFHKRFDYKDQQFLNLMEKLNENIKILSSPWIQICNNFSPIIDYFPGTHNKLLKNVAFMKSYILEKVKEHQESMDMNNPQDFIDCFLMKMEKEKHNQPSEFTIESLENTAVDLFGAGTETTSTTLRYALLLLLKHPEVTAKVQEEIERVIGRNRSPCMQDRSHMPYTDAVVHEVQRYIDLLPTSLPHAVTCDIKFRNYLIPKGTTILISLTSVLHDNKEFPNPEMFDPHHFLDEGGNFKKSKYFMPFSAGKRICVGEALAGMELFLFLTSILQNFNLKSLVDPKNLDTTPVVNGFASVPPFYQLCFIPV
Summary of the method: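 Signal: luciferase luminescence reporting luciferin produced by CYP2C9. Conditions: 10nM enzyme, Luciferin-H 100uM at KM, 25mM KPO4, 37C, 60 min NADPH-driven reaction. Reference: 57uM sulphaphenazole as 100% inhibition.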

[6] = biological target: Cytochrome P450 3A4 (Homo sapiens) (UniProt P08684); experiment: qHTS Assay for Inhibitors and Substrates of Cytochrome P450 3A4 (AID 884); also: potency is read from the fitted curve at half-maximal effect; nearly all actives have a fitted effect of over 50% in size
Chain of Cytochrome P450 3A4 (Homo sapiens) (P08684 whole entry, looked up): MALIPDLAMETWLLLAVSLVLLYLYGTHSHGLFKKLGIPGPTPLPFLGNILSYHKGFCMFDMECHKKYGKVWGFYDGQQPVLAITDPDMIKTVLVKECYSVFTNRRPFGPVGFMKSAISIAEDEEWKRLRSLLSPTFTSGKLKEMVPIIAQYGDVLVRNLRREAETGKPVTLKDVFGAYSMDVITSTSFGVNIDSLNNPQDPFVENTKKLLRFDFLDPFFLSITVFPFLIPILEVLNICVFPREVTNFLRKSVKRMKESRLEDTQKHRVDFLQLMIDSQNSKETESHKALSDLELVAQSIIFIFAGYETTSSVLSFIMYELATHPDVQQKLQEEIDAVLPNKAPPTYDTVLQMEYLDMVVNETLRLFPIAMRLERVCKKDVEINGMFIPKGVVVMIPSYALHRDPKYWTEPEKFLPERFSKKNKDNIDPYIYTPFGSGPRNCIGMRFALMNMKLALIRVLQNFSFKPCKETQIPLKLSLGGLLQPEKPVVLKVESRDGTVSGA
Summary of the method: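 Luminescent readout of luciferin produced by CYP3A4 (20 nM) dealkylation of Luciferin-PPXE, 25 uM (its KM). NADPH-driven reaction ran 60 min at RT after 10 min compound preincubation; data scaled to 57 uM ketoconazole as 100% inhibition.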

[7] = biological target: Cytochrome P450 3A4 (Homo sapiens) (UniProt P08684); experiment: qHTS Assay for Activators of Cytochrome P450 3A4 (AID 885); also: nearly all actives have a fitted effect of over 65% in size
Summary of the method: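 Human CYP3A4 dealkylates Luciferin-PPXE to luciferin, which luciferase detection converts to light. Substrate was at its KM (25uM), buffer 200mM KPO4, reaction 60 min at RT.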

[8] = biological target: Cytochrome P450 2C19 (Homo sapiens) (UniProt P33261); experiment: qHTS Assay for Inhibitors and Substrates of Cytochrome P450 2C19 (AID 899); also: potency is read from the fitted curve at half-maximal effect; nearly all actives have a fitted effect of over 60% in size
Chain of Cytochrome P450 2C19 (Homo sapiens) (P33261 whole entry, looked up): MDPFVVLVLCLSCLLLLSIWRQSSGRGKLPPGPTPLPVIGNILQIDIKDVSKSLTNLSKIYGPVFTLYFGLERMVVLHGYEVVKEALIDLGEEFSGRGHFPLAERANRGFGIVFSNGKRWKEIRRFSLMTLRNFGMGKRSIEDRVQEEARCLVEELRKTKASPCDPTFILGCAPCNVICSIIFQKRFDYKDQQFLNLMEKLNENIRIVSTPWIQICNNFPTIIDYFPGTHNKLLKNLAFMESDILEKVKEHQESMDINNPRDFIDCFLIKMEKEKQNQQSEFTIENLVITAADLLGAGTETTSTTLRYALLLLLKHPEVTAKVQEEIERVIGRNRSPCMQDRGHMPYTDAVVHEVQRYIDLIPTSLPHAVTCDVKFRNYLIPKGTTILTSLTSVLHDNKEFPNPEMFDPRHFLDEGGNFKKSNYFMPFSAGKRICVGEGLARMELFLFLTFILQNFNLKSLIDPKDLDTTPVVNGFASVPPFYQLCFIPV
Summary of the method: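 Signal comes from luciferase acting on luciferin released by CYP2C19-mediated hydroxylation of Luciferin-H EGE, 10uM (KM). Assay mix: 5nM enzyme, 50mM KPO4; 60 min at 37C with NADPH regeneration. Data normalized against 57uM ketoconazole.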

[9] = biological target: ATP-dependent 6-phosphofructokinase (Trypanosoma brucei brucei) (UniProt O15648); experiment: qHTS Assay to Find Inhibitors of T. brucei phosphofructokinase: hit validation (AID 492961);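 also: luminescence reports ADP formed as PFK phosphorylates fructose-6-phosphate with ATP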
Chain of ATP-dependent 6-phosphofructokinase (Trypanosoma brucei brucei) (O15648 whole entry, looked up): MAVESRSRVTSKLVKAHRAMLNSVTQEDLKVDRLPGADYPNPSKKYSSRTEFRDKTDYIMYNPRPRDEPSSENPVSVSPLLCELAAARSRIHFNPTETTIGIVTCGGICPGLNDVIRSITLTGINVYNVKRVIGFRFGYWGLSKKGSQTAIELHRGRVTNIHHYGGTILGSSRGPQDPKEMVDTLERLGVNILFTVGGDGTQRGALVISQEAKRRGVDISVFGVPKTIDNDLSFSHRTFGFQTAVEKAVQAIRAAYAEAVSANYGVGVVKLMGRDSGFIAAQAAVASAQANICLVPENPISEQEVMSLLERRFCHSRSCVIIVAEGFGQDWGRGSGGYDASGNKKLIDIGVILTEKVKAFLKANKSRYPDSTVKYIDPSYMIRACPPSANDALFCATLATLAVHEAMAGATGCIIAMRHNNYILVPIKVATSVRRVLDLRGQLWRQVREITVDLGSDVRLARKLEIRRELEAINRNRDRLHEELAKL
Summary of the method: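 Inhibition of parasite PFK is measured as reduced ADP formation, quantified via luciferase after ATP depletion. Assay used 0.1 mM ATP, 0.5 mM F6P, 1.25 nM enzyme, 45 min incubation.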

[10] = biological target: Ubiquitin carboxyl-terminal hydrolase 1 (Homo sapiens) (UniProt O94782); experiment: Inhibitors of USP1/UAF1: Pilot qHTS (AID 504865);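 also: rhodamine fluorescence freed from ubiquitin-rhodamine substrate followed over time; top concentration of the series differs between compounds; nearly all actives have a fitted effect of over 35% in size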
Chain of Ubiquitin carboxyl-terminal hydrolase 1 (Homo sapiens) (O94782 whole entry, looked up): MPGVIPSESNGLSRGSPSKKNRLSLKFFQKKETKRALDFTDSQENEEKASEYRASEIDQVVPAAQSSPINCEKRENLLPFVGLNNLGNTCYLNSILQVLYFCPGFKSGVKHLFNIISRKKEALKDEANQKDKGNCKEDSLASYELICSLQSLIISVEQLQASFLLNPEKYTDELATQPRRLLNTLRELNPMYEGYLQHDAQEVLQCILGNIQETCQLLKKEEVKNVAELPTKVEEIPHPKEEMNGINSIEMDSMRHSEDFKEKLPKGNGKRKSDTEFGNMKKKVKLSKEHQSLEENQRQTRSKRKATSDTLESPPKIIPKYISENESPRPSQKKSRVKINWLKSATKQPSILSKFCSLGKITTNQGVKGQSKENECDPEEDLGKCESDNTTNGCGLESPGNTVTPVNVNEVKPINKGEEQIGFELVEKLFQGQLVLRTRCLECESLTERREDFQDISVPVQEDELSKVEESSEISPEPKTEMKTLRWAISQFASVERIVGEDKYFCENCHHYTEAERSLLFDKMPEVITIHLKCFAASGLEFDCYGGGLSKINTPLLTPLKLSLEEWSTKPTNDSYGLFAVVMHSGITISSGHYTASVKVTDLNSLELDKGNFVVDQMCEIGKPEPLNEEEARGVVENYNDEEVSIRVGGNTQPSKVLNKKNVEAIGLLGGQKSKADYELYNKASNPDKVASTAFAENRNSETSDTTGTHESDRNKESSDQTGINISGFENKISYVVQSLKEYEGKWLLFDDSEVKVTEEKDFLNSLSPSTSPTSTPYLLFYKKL
Summary of the method: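 USP1/UAF1 complex at 1 nM preincubated 15 min at room temperature with compound, then Ub-Rho substrate added at 150 nM final. Fluorescence (480/540 nm) read kinetically in 50 mM HEPES pH 7.8, 0.5 mM EDTA, 1 mM TCEP, 0.1 mg/ml BSA, 0.01% Tween-20.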

[11] = biological target: DNA dC->dU-editing enzyme APOBEC-3G (Homo sapiens) (UniProt Q9HC16); experiment: qHTS for inhibitors of Vif-A3G interactions: Validation (AID 588379)
Chain of DNA dC->dU-editing enzyme APOBEC-3G (Homo sapiens) (Q9HC16 whole entry, looked up): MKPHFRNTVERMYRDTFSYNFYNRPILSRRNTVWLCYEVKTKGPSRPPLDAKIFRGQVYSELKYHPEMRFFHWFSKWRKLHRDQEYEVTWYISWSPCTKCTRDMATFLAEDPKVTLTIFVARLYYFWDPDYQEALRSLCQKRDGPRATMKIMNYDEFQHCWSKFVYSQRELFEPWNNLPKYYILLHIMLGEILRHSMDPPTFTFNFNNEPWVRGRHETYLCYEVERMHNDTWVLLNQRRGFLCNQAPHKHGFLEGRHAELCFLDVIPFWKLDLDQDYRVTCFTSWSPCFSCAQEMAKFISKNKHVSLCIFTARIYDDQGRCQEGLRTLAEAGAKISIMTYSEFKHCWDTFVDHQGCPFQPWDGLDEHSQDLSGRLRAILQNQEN
Summary of the method: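 Yellow fluorescence (Ex 488, Em 500-530) of Vif-coexpressing HeLa A3G-eYFP cells, scanned by Acumen cytometer, reports blocked A3G degradation. Cells plated at 700/well overnight at 37 deg C before compound addition, then a further overnight compound incubation at 37 deg C.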

[12] = biological target: Luciferin 4-monooxygenase (Photinus pyralis) (UniProt P08659); experiment: Biochemical firefly luciferase enzyme assay for NPC (AID 624030);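 also: purified P. pyralis luciferase at 10 nM with luciferin and ATP substrate; nearly all actives have a fitted effect of over 70% in size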
Summary of the method: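 Purified P. pyralis luciferase at 10 nM in 50 mM Tris Acetate (final), luminescence read within 5 minutes of enzyme addition to compounds. Activity normalised to PTC124 versus DMSO; concentration-response curves classed by r2, magnitude and activity.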

[13] = S16 Schwann cell viability assay (CellTiter-Glo assay) (AID 624031);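 also: native untransfected S16 rat Schwann cells; nearly all actives have a fitted effect of over 70% in size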
Summary of the method: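 Counter-screen for cytotoxicity: parental S16 rat Schwann cells lacking the PMP22 reporters, treated 24 h with compound, viability from cellular ATP by CellTiter-Glo luminescence, normalized to DMSO (0%) and no-cell wells.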

[14] = S16 Schwann cell PMP22 intronic element firefly luciferase assay (AID 624032); also: nearly all actives have a fitted effect of over 30% in size
Summary of the method: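 Rat S16 Schwann cells stably carrying firefly luciferase driven by a PMP22 intronic element, in 10% FBS, treated 24 h at 37 C. ONE-Glo luminescence normalized to PTC124 control and DMSO (0%); curves classed by r2, magnitude and activity.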

[15] = P-glycoprotein substrates identified in KB-3-1 adenocarcinoma cell line, qHTS therapeutic library screen (AID 1346986); also: nearly all actives have a fitted effect of over 60% in size
Summary of the method: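 In 1536-well format, 500 cells/well received pinned compound titrations and were incubated 72 h, 5% CO2. Viability was read by CellTiter-Glo; cytotoxic if AC50 < 10 uM and efficacy >50%.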

[16] = P-glycoprotein substrates identified in KB-8-5-11 adenocarcinoma cell line, qHTS therapeutic library screen (AID 1346987); also: nearly all actives have a fitted effect of over 65% in size
Summary of the method: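 Compounds are pinned in dose-response onto KB-8-5-11 cells (500 cells/well, colchicine-free medium) and left 72 h at 37 degree C. CellTiter-Glo luminescence then yields AC50 values.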

[17] = Primary qHTS for inhibitors of SARS-S pseudo-typed particle cell entry (AID 1479145; calls by dose curve; also: nearly all actives have a fitted effect of over 45% in size)
[18] = Primary qHTS for Huh7 cytotoxicity: counterscreen for inhibitors of MERS-S pseudotyped particle cell entry (AID 1479147; calls by dose curve); conditions: outcome: dose series up to 57.1 µM unless noted
[19] = Primary qHTS for inhibitors of MERS-S pseudo-typed particle cell entry (AID 1479149; calls by dose curve; also: nearly all actives have a fitted effect of over 60% in size)
[20] = Cytotoxicity counterscreen for inhibitors of SARS-CoV-2 cell entry (AID 1645845; calls by dose curve; also: nearly all actives have a fitted effect of over 50% in size)
Summary of the method: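 Counterscreen run in the same HEK293-ACE2 line as the pseudotyped-particle entry assay, without particles. Viability after 48 h at 37 C was read as ATP luminescence, scaled between cell-containing and cell-free wells.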

[21] = Primary qHTS to identify inhibitors of SARS-CoV-2 cell entry (AID 1645846; calls by dose curve; also: nearly all actives have a fitted effect of over 45% in size); conditions: activity change, negative = inhibition: at 57.1 µM (top of the series) unless noted
Summary of the method: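 HEK293 cells stably expressing human ACE2, pre-treated 1 h with compound, then infected with MLV particles pseudotyped with Wuhan-Hu-1 spike (C-terminal 19-aa truncation). Luciferase luminescence after 48 h at 37 °C, normalised to spike PP and bald PP.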

[22] = Primary qHTS for inhibitors of nuclear receptor binding SET domain protein 2 (NSD2) in an isogenic RCH-ACV NSD2 p.E1099K mutant (9B) (AID 1645876); also: nearly all actives have a fitted effect of over 70% in size
[23] = Primary qHTS for inhibitors of nuclear receptor binding SET domain protein 2 (NSD2) in an RCH-ACV wild type WT cells (2C) (AID 1645877); also: nearly all actives have a fitted effect of over 70% in size
[24] = biological target: Glutathione peroxidase 1 (Homo sapiens) (UniProt P07203); experiment: Primary qHTS Assay for Inhibitors of Recombinant Selenoprotein Glutathione Peroxidase 1 (GPX1) (AID 1845191); also: nearly all actives have a fitted effect of over 65% in size
Chain of Glutathione peroxidase 1 (Homo sapiens) (P07203 whole entry, looked up): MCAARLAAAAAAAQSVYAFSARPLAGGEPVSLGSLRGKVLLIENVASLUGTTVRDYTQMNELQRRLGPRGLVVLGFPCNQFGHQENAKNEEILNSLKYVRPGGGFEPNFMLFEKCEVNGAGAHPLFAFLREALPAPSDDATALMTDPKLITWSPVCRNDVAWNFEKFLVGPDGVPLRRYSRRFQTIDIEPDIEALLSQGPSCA
Summary of the method: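 GR-coupled readout: NADPH consumption tracked by fluorescence, ex 340/em 450 nm, at t=0 and after 15 min at RT. Final mix 10 nM GPX1, 1 mM GSH, 0.5 mM CHP, 0.5 mM NADPH, 100 nM GR, 0.01% BSA, following 30 min enzyme–compound preincubation.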

[25] = biological target: Phospholipid hydroperoxide glutathione peroxidase GPX4 (Homo sapiens) (UniProt P36969); experiment: Primary qHTS Assay for Inhibitors of Recombinant Selenoprotein Glutathione Peroxidase 4 (GPX4) (AID 1845192); also: nearly all actives have a fitted effect of over 65% in size
Chain of Phospholipid hydroperoxide glutathione peroxidase GPX4 (Homo sapiens) (P36969 whole entry, looked up): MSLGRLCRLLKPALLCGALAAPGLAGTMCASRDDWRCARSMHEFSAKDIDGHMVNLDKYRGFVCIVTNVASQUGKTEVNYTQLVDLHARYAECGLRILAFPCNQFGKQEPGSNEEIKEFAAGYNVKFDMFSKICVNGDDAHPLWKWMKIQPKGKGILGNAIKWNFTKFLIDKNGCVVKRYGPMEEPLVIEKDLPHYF
Summary of the method: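 Steps: GPX4 plus compound, 30 min RT; add GR/GSH/NADPH master mix; start with cumene hydroperoxide; read 340/450 nm fluorescence at 0 and 15 min. Finals were 200 nM GPX4, 1 mM GSH, 0.5 mM CHP, 0.5 mM NADPH, 100 nM GR.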

3D7 = experiment: qHTS profiling for inhibitors of Plasmodium falciparum proliferation (AID 504749); also: nearly all actives have a fitted effect of over 60% in size; also: potency is read from the fitted curve at half-maximal effect; conditions: P. falciparum in erythrocytes, SYBR Green DNA, 72 h; series mostly up to 28.7 µM
Summary of the method: (§1)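 Each compound contacts P. falciparum-infected red blood cells for 72 h at 37 C; lysis buffer (Tris, EDTA, saponin, Triton X, SYBR Green I) is added and fluorescence measured next morning; values normalized to controls.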

7G8 = experiment: as above; conditions: P. falciparum in erythrocytes, SYBR Green DNA, 72 h; series mostly up to 28.7 µM
Summary of the method: as §1

AS120 = experiment: as above; conditions: P. falciparum in erythrocytes, SYBR Green DNA, 72 h; series mostly up to 28.7 µM
Summary of the method: as §1

C2A = experiment: as above; conditions: P. falciparum in erythrocytes, SYBR Green DNA, 72 h; series mostly up to 28.7 µM
Summary of the method: as §1

CP191 = experiment: as above; conditions: P. falciparum in erythrocytes, SYBR Green DNA, 72 h; series mostly up to 28.7 µM
Summary of the method: as §1

CP192 = experiment: as above; conditions: P. falciparum in erythrocytes, SYBR Green DNA, 72 h; series mostly up to 28.7 µM
Summary of the method: as §1

CP237 = experiment: as above; conditions: P. falciparum in erythrocytes, SYBR Green DNA, 72 h; series mostly up to 28.7 µM
Summary of the method: as §1

CP256 = experiment: as above; conditions: P. falciparum in erythrocytes, SYBR Green DNA, 72 h; series mostly up to 28.7 µM
Summary of the method: as §1

CP262 = experiment: as above; conditions: P. falciparum in erythrocytes, SYBR Green DNA, 72 h; series mostly up to 28.7 µM
Summary of the method: as §1

CP269 = experiment: as above; conditions: P. falciparum in erythrocytes, SYBR Green DNA, 72 h; series mostly up to 28.7 µM
Summary of the method: as §1

CP297 = experiment: as above; conditions: P. falciparum in erythrocytes, SYBR Green DNA, 72 h; series mostly up to 28.7 µM
Summary of the method: as §1

CP315 = experiment: as above; conditions: P. falciparum in erythrocytes, SYBR Green DNA, 72 h; series mostly up to 28.7 µM
Summary of the method: as §1

Dd2 = experiment: as above; conditions: P. falciparum in erythrocytes, SYBR Green DNA, 72 h; series mostly up to 28.7 µM
Summary of the method: as §1

GB4 = experiment: as above; conditions: P. falciparum in erythrocytes, SYBR Green DNA, 72 h; series mostly up to 28.7 µM
Summary of the method: as §1

ICS = experiment: as above; conditions: P. falciparum in erythrocytes, SYBR Green DNA, 72 h; series mostly up to 28.7 µM
Summary of the method: as §1

JCK = experiment: as above; conditions: P. falciparum in erythrocytes, SYBR Green DNA, 72 h; series mostly up to 28.7 µM
Summary of the method: as §1

PC49 = experiment: as above; conditions: P. falciparum in erythrocytes, SYBR Green DNA, 72 h; series mostly up to 28.7 µM
Summary of the method: as §1

TAB113 = experiment: as above; conditions: P. falciparum in erythrocytes, SYBR Green DNA, 72 h; series mostly up to 28.7 µM
Summary of the method: as §1

TAB165 = experiment: as above; conditions: P. falciparum in erythrocytes, SYBR Green DNA, 72 h; series mostly up to 28.7 µM
Summary of the method: as §1

W2 = experiment: as above; conditions: P. falciparum in erythrocytes, SYBR Green DNA, 72 h; series mostly up to 28.7 µM
Summary of the method: as §1

Measured: Potency

Cc1cccc([C@H](C)c2cnc[nH]2)c1C
active: [1] 0.158 µM | [5] 0.199 µM | [6] 0.158 µM | [8] 5.01 µM | 7G8 7.94 µM | CP191 7.08 µM | CP237 11.2 µM | CP256 7.08 µM | CP297 10.7 µM | Dd2 11.2 µM | GB4 8.49 µM | ICS 12.6 µM | TAB165 4.47 µM | W2 10.7 µM
inactive: [2] > 46 µM | [3] > 46 µM | [4] | [7] | [9] | [10] | [11] | [12] | [13] | [14] | [15] | [16] | [17] | [18] | [19] | [20] | [21] | [22] | [23] | [24] | [25] | 3D7 | AS120 | C2A | CP192 | CP262 | CP269 | CP315 | JCK | PC49 | TAB113
